Results filed as inconclusive are left out. The source made the active and inactive calls. How the source made its calls: active means hit-call score of the fitted dose curve at least 0.9, where 1 is the maximum; inconclusive means response in the unintended direction; inactive means score below 0.9.

Sequence of human Opioid Receptor Mu (Opiate Mu), OPRM1 (gene 4988) (P35372 whole entry, looked up): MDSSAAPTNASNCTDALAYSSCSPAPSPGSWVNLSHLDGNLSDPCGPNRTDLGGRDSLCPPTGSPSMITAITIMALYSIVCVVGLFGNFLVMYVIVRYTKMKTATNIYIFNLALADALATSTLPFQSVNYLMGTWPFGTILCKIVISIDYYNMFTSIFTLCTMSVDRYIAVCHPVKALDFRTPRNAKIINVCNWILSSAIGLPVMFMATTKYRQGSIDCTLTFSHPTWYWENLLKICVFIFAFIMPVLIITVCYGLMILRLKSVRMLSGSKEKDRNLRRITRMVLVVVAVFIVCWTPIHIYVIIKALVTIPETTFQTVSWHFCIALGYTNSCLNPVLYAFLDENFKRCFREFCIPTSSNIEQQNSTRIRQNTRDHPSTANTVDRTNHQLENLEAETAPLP

The target of this test is human Opioid Receptor Mu (Opiate Mu), OPRM1 (gene 4988) (UniProt P35372). The experiment in a line: NVS_GPCR_hOpiate_mu: NovaScreen (NVS) G Protein-Coupled Receptor Assay for human Opioid Receptor Mu (Opiate Mu) (AID 2283290).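 Further: hits lower bound tracer signal versus DMSO meaning displacement of the ligand.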 The protocol:
NVS_GPCR_hOpiate_mu is a biochemical, single-readout assay that uses extracted gene-proteins from CHO in a cell-free assay. Measurements were taken 2.5 hours after chemical dosing in a 96-well plate.NVS_GPCR_hOpiate_mu is one of one assay component(s) measured or calculated from the NVS_GPCR_hOpiate_mu assay. It is designed to make measurements of radioligand binding, a form of binding reporter, as detected with scintillation counting signals by Filter-based radiodetection technology.Data from the assay component NVS_GPCR_hOpiate_mu was analyzed into 1 assay endpoint. This assay endpoint, NVS_GPCR_hOpiate_mu, was analyzed in the positive analysis fitting direction relative to DMSO as the negative control and baseline of activity. Using a type of binding reporter, loss-of-signal activity can be used to understand changes in the binding as they relate to the gene OPRM1. Furthermore, this assay endpoint can be referred to as a primary readout, because the performed assay has only produced 1 assay endpoint. To generalize the intended target to other relatable targets, this assay endpoint is annotated to the gpcr intended target family, where the subfamily is rhodopsin-like receptor.
Binding assays used specific radioligands (tritiated, iodinated) with non-radioactive competitive displacement ligands in agonist or antagonist protocols (as indicated) and various reference compounds and inhibitors to titrate specific binding to receptors and transporters. Most enzyme assays (CYPs, kinases, phosphatases, proteases, HDACs) used recombinant protein and specific substrates (fluorescence mostly, some colorimetric and radioactive) and inhibitors, followed by a biochemical separation of substrate and product. All assays for the biochemical HTS were initially run in duplicate at a single concentration (10 uM for CYP450 assays and 25 uM for all others). […] Each assay was run with positive and negative controls, and concurrent controls on every plate. The follow-up (secondary) screen tested active chemical-pairs in concentration series, as well as a few additional assays not tested in the primary screen, some selected negative inactives, and several cases re-run in the concentration series for confirmatory purposes.
`COP(=S)(OC)SCN1C(=O)c2ccccc2C1=O`: the call was inactive.
On to `CCCCCCCCn1sccc1=O`, for which the AC50 (in general, the concentration giving half of the maximal activity seen) is 7.66 µM (active).
Regarding `CCC[CH2][Sn]([Cl])([CH2]CCC)[CH2]CCC`, the result was inactive.
Consider `Nc1ccc(Cl)cc1N`, for which the AC50 is 39.5 µM (active).
The same measure, in the same setting: next, `O=C(N[C@H](c1ccccc1)[C@@H]1CN2CCC1CC2)c1c(Cl)ccc(C(F)(F)F)c1Cl`: 10.1 µM (active); `CCOC(=O)[C@]1(c2ccccc2)Oc2ccccc2[C@@H]1N`: 13.1 µM (active).
With `O=[N+]([O-])c1ccc(Oc2ccc(Cl)cc2Cl)cc1`, the outcome was inactive.
`[Cl-].[Cl-].[Hg+2]`: the AC50 is 0.197 µM (active).
Consider `N#CC(Br)(Br)C(N)=O`, for which the call was inactive.
As for `O=[N+]([O-])C(Br)(CO)CO`, the molecule was called inactive.

The values are drawn from PubChem BioAssay (EPA / NIEHS).
